Measured values as given in PubChem BioAssay (Tox21).
Results filed as inconclusive are left out. Active and inactive are the calls of the source. Calls follow the shape of the dose curve; as a rule, active = well fitted curve in the direction sought with a large enough effect in the repeat runs; inconclusive = weak or mixed curves; inactive = no such curve, though single readings can be large; an effect the other way counts as inactive or inconclusive.

Legend:
[1] = A CellTox Green Cytotoxicity Assay to monitor cytotoxicity in HEK293 cells - 40 hour (AID 1224871); also: nearly all actives have a fitted effect of over 45% in size
Procedure, shortened: (§1)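 Each value comes from one timepoint of a single continuous run in which HEK293 cells with CellTox Green were exposed to compound for up to 40 h at 37 C, dye fluorescence rising with cell death.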

[2] = qHTS RealTime-Glo MT Cell Viability Assay in HEK293 cells - 16 hour (AID 1224872); also: top concentration of the series differs between compounds; nearly all actives have a fitted effect of over 50% in size
Procedure, shortened: (§2)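 Homogeneous bioluminescent viability format in HEK293 cells (600 cells/well). Following 5 h at 37 C/5% CO2, 23 nL compound was pintooled; the signal was measured repeatedly during 40 h incubation.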

[3] = qHTS RealTime-Glo MT Cell Viability Assay in HepG2 cells - 8 hour (AID 1224873); also: nearly all actives have a fitted effect of over 55% in size
Procedure, shortened: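 HepG2 cells mixed with RealTime-Glo MT reagents (NanoLuc plus cell-permeant prosubstrate) were seeded at 600 cells/well, incubated 5 h at 37 C/5% CO2, then pinned with compounds in DMSO; nonlytic luminescence tracked viability during 40 h treatment.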

[4] = qHTS RealTime-Glo MT Cell Viability Assay in HEK293 cells - 40 hour (AID 1224874); details: RealTime-Glo luminescence; max response: active compounds read low; also: nearly all actives have a fitted effect of over 50% in size
Procedure, shortened: (§3)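 qHTS format; HEK293 cells with NanoLuc/prosubstrate reagent, 37 C/5% CO2 for 5 h pre-dosing; compounds 23 nL in DMSO; luminescence at each time point reflects viable cells.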

[5] = A CellTox Green Cytotoxicity Assay to monitor cytotoxicity in HEK293 cells - 24 hour (AID 1224875); also: series mostly up to about 77 µM; nearly all actives have a fitted effect of over 45% in size
Procedure, shortened: as §1

[6] = A CellTox Green Cytotoxicity Assay to monitor cytotoxicity in HepG2 cells - 16 hour (AID 1224876); also: nearly all actives have a fitted effect of over 45% in size
Procedure, shortened: (§4)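 Continuous culture of HepG2 cells with a membrane-impermeant DNA dye; rising fluorescence marks dead cells. Compound exposure lasted up to 40 h at 37 C, with reads every 8 h from 0 h.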

[7] = qHTS RealTime-Glo MT Cell Viability Assay in HepG2 cells - 32 hour (AID 1224877); also: nearly all actives have a fitted effect of over 55% in size
Procedure, shortened: (§5)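 Cell number in HepG2 cultures estimated from NanoLuc luminescence generated by metabolic reduction of a prosubstrate by living cells. The homogeneous, nonlytic format allowed repeated reads at 0, 8, 16, 24, 32 and 40 h of compound exposure.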

[8] = A CellTox Green Cytotoxicity Assay to monitor cytotoxicity in HepG2 cells - 40 hour (AID 1224879); also: nearly all actives have a fitted effect of over 40% in size
Procedure, shortened: as §4

[9] = qHTS RealTime-Glo MT Cell Viability Assay in HEK293 cells - 0 hour (AID 1224880); also: top concentration of the series differs between compounds; nearly all actives have a fitted effect of over 45% in size
Procedure, shortened: as §3

[10] = A CellTox Green Cytotoxicity Assay to monitor cytotoxicity in HEK293 cells - 32 hour (AID 1224881); also: nearly all actives have a fitted effect of over 40% in size
Procedure, shortened: as §1

[11] = A CellTox Green Cytotoxicity Assay to monitor cytotoxicity in HepG2 cells - 0 hour (AID 1224882); also: nearly all actives have a fitted effect of over 35% in size
Procedure, shortened: as §4

[12] = A CellTox Green Cytotoxicity Assay to monitor cytotoxicity in HepG2 cells - 32 hour (AID 1224883); also: nearly all actives have a fitted effect of over 50% in size
Procedure, shortened: as §4

[13] = A CellTox Green Cytotoxicity Assay to monitor cytotoxicity in HEK293 cells - 8 hour (AID 1224884); also: nearly all actives have a fitted effect of over 35% in size
Procedure, shortened: as §1

[14] = qHTS RealTime-Glo MT Cell Viability Assay in HepG2 cells - 16 hour (AID 1224885); also: nearly all actives have a fitted effect of over 50% in size
Procedure, shortened: as §5

[15] = qHTS RealTime-Glo MT Cell Viability Assay in HEK293 cells - 24 hour (AID 1224886)
Procedure, shortened: as §2

[16] = qHTS RealTime-Glo MT Cell Viability Assay in HEK293 cells - 8 hour (AID 1224887)
Procedure, shortened: as §3

[17] = A CellTox Green Cytotoxicity Assay to monitor cytotoxicity in HEK293 cells - 16 hour (AID 1224888); also: nearly all actives have a fitted effect of over 35% in size
Procedure, shortened: as §1

[18] = qHTS RealTime-Glo MT Cell Viability Assay in HepG2 cells - 0 hour (AID 1224889); also: nearly all actives have a fitted effect of over 50% in size
Procedure, shortened: as §5

[19] = A CellTox Green Cytotoxicity Assay to monitor cytotoxicity in HepG2 cells - 8 hour (AID 1224890); also: nearly all actives have a fitted effect of over 45% in size
Procedure, shortened: as §4
% is scaled to controls: 0 for no effect and ±100 for the full control effect.

COc1cc(CCN)cc(OC)c1OC
inactive: Potency [1] | Potency [2] | outcome [3] | max response [4] -4.29% | Potency [5] | Potency [6] | Potency [7] | Potency [8] | outcome [9] | Potency [10] | outcome [11] | Potency [12] | Potency [13] | Potency [14] | Potency [15] | Potency [16] | Potency [17] | outcome [18] | Potency [19]

C[C@H](N)C(=O)c1ccccc1
inactive: Potency [1] | Potency [2] | outcome [3] | max response [4] -10.2% | Potency [5] | Potency [6] | Potency [7] | outcome [9] | Potency [10] | outcome [11] | Potency [12] | Potency [13] | Potency [14] | Potency [15] | Potency [16] | Potency [17] | outcome [18] | Potency [19]

Cc1ccc2c(c1)C1CN(C)CCC1N2 (stereo unspecified)
inactive: cytotoxicity increase [1] -9.63% [at 15.8 µM] | activity change, negative = cytotoxicity [2] -1.2% [at 15.8 µM] | viability change, negative = cytotoxic [3] -2.24% [at 15.8 µM] | max response [4] 2.17% | activity change [5] 0.918% [at 15.8 µM, active compounds read high] | cytotoxicity increase [6] 12.2% [at 15.8 µM] | activity change, negative = cytotoxic [7] -0.204% [at 15.8 µM] | cytotoxicity increase [8] 15.6% [at 15.8 µM] | activity change, negative = cytotoxicity [9] -0.907% [at 15.8 µM] | cytotoxicity increase [10] -4.65% [at 15.8 µM] | cytotoxicity [11] -0.534% [at 15.8 µM] | cytotoxicity increase [12] 14.3% [at 15.8 µM] | cytotoxicity increase [13] -1.28% [at 15.8 µM] | activity change, negative = cytotoxic [14] -6.11% [at 15.8 µM] | activity change, negative = cytotoxicity [15] -0.194% [at 15.8 µM] | activity change, negative = cytotoxicity [16] 1.42% [at 15.8 µM] | activity change [17] -0.0479% [at 15.8 µM, active compounds read high] | activity change, negative = cytotoxicity [18] -0.0575% [at 15.8 µM] | cytotoxicity increase [19] 11.9% [at 15.8 µM]

CCOP(=O)(CN(CCO)CCO)OCC
inactive: Potency [1] | Potency [2] | outcome [3] | max response [4] 1.2% | Potency [5] | Potency [6] | Potency [7] | Potency [8] | outcome [9] | outcome [11] | Potency [12] | Potency [13] | Potency [14] | Potency [15] | Potency [16] | Potency [17] | outcome [18] | Potency [19]

COc1ccccc1OC
inactive: Potency [1] | Potency [2] | outcome [3] | max response [4] 0.0799% | Potency [5] | Potency [6] | Potency [7] | Potency [8] | outcome [9] | outcome [11] | Potency [12] | Potency [13] | Potency [14] | Potency [15] | Potency [17] | outcome [18] | Potency [19]

CS(=O)(=O)c1ccc(C(=O)C2C(=O)CCCC2=O)c(Cl)c1COCC(F)(F)F
inactive: Potency [1] | Potency [2] | outcome [3] | max response [4] 2.82% | Potency [5] | Potency [6] | Potency [7] | Potency [8] | outcome [9] | Potency [10] | outcome [11] | Potency [12] | Potency [13] | Potency [14] | Potency [15] | Potency [16] | Potency [17] | outcome [18] | Potency [19]

CCCOc1nn(C(=O)NS(=O)(=O)c2ccccc2C(=O)OC)c(=O)n1C
inactive: Potency [1] | Potency [2] | outcome [3] | max response [4] 22.1% | Potency [5] | Potency [6] | Potency [7] | Potency [8] | outcome [9] | Potency [10] | outcome [11] | Potency [12] | Potency [13] | Potency [14] | Potency [15] | Potency [16] | Potency [17] | outcome [18] | Potency [19]

CCOC(=O)c1ncn2c1CN(C)C(=O)c1c(I)cccc1-2
inactive: Potency [1] | Potency [2] | outcome [3] | max response [4] 1.2% | Potency [5] | Potency [6] | Potency [7] | Potency [8] | outcome [9] | Potency [10] | outcome [11] | Potency [12] | Potency [13] | Potency [14] | Potency [15] | Potency [16] | Potency [17] | outcome [18]

CN(C)CCc1c[nH]c2cccc(OP(=O)(O)O)c12
inactive: Potency [1] | Potency [2] | outcome [3] | max response [4] -0.389% | Potency [5] | Potency [6] | Potency [7] | outcome [9] | Potency [10] | outcome [11] | Potency [12] | Potency [13] | Potency [14] | Potency [15] | Potency [16] | Potency [17] | outcome [18] | Potency [19]

O=C(CCl)NCO
inactive: Potency [1] | Potency [2] | outcome [3] | max response [4] 1.67% | Potency [5] | Potency [6] | Potency [7] | Potency [8] | outcome [9] | Potency [10] | outcome [11] | Potency [12] | Potency [14] | Potency [15] | Potency [16] | Potency [17] | outcome [18]

COP(=O)(OC)O/C(C)=C/C(=O)N(C)C
inactive: Potency [1] | Potency [2] | outcome [3] | max response [4] 13.5% | Potency [5] | Potency [6] | Potency [7] | Potency [8] | outcome [9] | outcome [11] | Potency [12] | Potency [13] | Potency [14] | Potency [15] | Potency [16] | Potency [17] | outcome [18] | Potency [19]

N[C@@H]1C[C@H]1c1ccccc1
inactive: Potency [1] | Potency [2] | outcome [3] | max response [4] 1.46% | Potency [5] | Potency [6] | Potency [7] | Potency [8] | outcome [9] | Potency [10] | outcome [11] | Potency [12] | Potency [13] | Potency [15] | Potency [16] | Potency [17] | outcome [18] | Potency [19]

CC(C)(O)C(Cl)(Cl)Cl
inactive: Potency [1] | Potency [2] | outcome [3] | max response [4] 4.01% | Potency [5] | Potency [6] | Potency [7] | Potency [8] | outcome [9] | Potency [10] | outcome [11] | Potency [12] | Potency [15] | Potency [16] | Potency [17] | outcome [18] | Potency [19]

C=CCCC#N
inactive: Potency [1] | Potency [2] | outcome [3] | max response [4] 6.33% | Potency [5] | Potency [6] | Potency [7] | Potency [8] | outcome [9] | Potency [10] | outcome [11] | Potency [12] | Potency [13] | Potency [15] | Potency [16] | Potency [17] | outcome [18] | Potency [19]

NC(=O)OCCCc1ccccc1
inactive: Potency [1] | Potency [2] | outcome [3] | max response [4] 2.14% | Potency [5] | Potency [6] | Potency [7] | Potency [8] | outcome [9] | Potency [10] | outcome [11] | Potency [12] | Potency [14] | Potency [15] | Potency [16] | Potency [17] | outcome [18] | Potency [19]
